This is part of a sample that, as a whole, favours compounds with a hit. Of some 83,000 tested, about 20% had one in any assay.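 Single-dose data. Exposure time 48 hours. Values below 10 considered active.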 Unmarked numbers belong to inactive results. Activity calls are given as the source filed them.

One test relates to NCI-H322M lung. Description: NCI-60 one-dose screen, 48 h (100 = growth as untreated, 0 = no growth, -100 = all killed). Particulars: 10 µM unless noted.
As for `Cc1ccc2c(c1)C(=O)/C(=C/c1ncc([N+](=O)[O-])n1C)O2`, the growth is 75.6%.
For `CCCc1nn(C)c2c(=O)[nH]c(-c3cc(S(=O)(=O)N4CCN(C)CC4)ccc3OCC)nc12`, the growth was 101%.
The same measure, in the same setting: for `Cc1ccc(NC(=O)Nc2ccc(-c3cccnc3)cc2N2CCC(CO)CC2)cc1` the value was 34.3%; for `O=C(Nc1cccc([N+](=O)[O-])c1)c1cccc(C(=O)Nc2cccc([N+](=O)[O-])c2)c1`, 77.1%; for `O=C(Nc1nc(-c2ccccc2)cs1)c1cc(O)c(O)c(O)c1`, 69.1%.
Still for that read-out and setting: the same measure for `CC(C)(C)c1ccc(C(O)CCCN2CCC(C(O)(c3ccccc3)c3ccccc3)CC2)cc1` (centres undefined): 53.8%; for `Cc1cc(=O)n2n1-c1ccc(Cl)cc1NC(=O)C2`: 85.6%; for `CC(=O)NC1(C(=O)O)CCCC1`: 130%.
For `Nc1nc(N)c([N+](=O)[O-])c(=O)[nH]1`, the growth was 104%.
Still for that read-out and setting: the same measure for `COc1ccc2nc(NC(=O)c3cc(-c4ccc(F)cc4)n4nc(-c5ccccc5)cc4n3)sc2c1`: 82.8%; for `Cc1ccc2c(c1)O/C(=C\c1ccc([N+](=O)[O-])o1)C2=O`: 68.6%; for `CCOC(=O)c1c2c(c(C)n1Cc1ccc(OC)cc1)-c1nc(N)ncc1CC2`: 113%.
Still for that read-out and setting: for `COc1cc2c(-c3nc4cc(Cl)c(F)cc4s3)cc(=O)oc2c(C)c1OC` the value was 7.69% (active).
Turning to `COc1cc(C(=O)/C=C/c2cccnc2Nc2ccccc2)cc(OC)c1OC`, the growth was 7.04% (active).
Same read-out and setting: the same measure for `O=C(C(Br)Br)C(Br)C(Br)c1ccccc1` (centres undefined): 109%; for `CC/C=C\C=C/C(=O)N/C=C/CC1Cc2cccc(O)c2C(=O)O1` (centres undefined): 119%; for `c1ccc2cc(C[n+]3ccn(CCCCCCCn4cc[n+](Cc5ccc6ccccc6c5)c4)c3)ccc2c1`: 58.6%.
Still for that read-out and setting: the same measure for `Nc1ccc2c3c(cccc13)-c1ccccc1-2`: 75.1%.
On the same count and under the same terms, for `Clc1ccc([C@@H]2C[C@@H]3Cc4cc(Br)c5ccccc5c4N2O3)c(Cl)c1` the value was 90.7%; for `Cc1nn(-c2ccc(Br)cc2)c2nc3c(nc12)C(=O)C(=O)c1ccccc1-3`, 104%.
On to `COc1ccc(OC)c2c1[nH]c(=O)c1c3ccccc3cn21`, for which the growth is -70.7% (active).
Still for that read-out and setting: for `O=C(NCCCO)c1cc(Cl)ccc1O` the value was 83.6%; for `COc1ccc(C2=NN(C(C)=O)C(c3cc(OC)c(OC)c(OC)c3)C2)cc1` (centres undefined), 119%.
Still for that read-out and setting: the same measure for `CC(=O)O[C@H]1C(=O)[C@@]2(C)C([C@H](OC(=O)c3ccccc3)[C@]3(O)C[C@H](OC(=O)[C@H](O)[C@@H](NC(=O)c4ccccc4)c4ccccc4)C(C)=C1C3(C)C)[C@]1(OC(C)=O)CO[C@@H]1C[C@@H]2O` (some centres undefined): 28.1%.
Still for that read-out and setting: the same measure for `O=C(Nc1nc(-c2ccc(Cl)cc2)cs1)c1cc(O)c(O)c(O)c1`: 60.8%; for `CCCCN(CCCC)CCCOC(=O)c1ccc(N)cc1`: 98.2%; for `CCCCCCCCCCC[C@@H](C[C@H]1OC(=O)[C@H]1CCCCCC)OC(=O)[C@@H](CC(C)C)NC=O`: 94.2%.
`O=C1Nc2ccccc2C12Nc1cc(Cl)ccc1S2` (centres undefined): the growth was 87.1%.
Still for that read-out and setting: for `CCOc1cc(C(C)(C)C)ccc1C1=N[C@H](c2ccc(Cl)cc2)[C@H](c2ccc(Cl)cc2)N1C(=O)N1CCN(CC#Cc2cccc3c2CN([C@@H]2CCC(=O)NC2=O)C3=O)CC1` the value was 9.35% (active); for `CN(CCOc1ccc(CC2SC(=O)NC2=O)cc1)c1ccccn1` (centres undefined), 95.3%; for `C[C@]12CC[C@@H]3c4ccc(O)cc4CC[C@H]3[C@@H]1CC[C@@H]2NS(=O)(=O)c1cccc(Br)c1`, 70.6%.
On to `Clc1cc(Cl)c(OCC#CI)cc1Cl`, for which the growth is 127%.
The same measure, in the same setting: the same measure for `O=C(Nc1cccc(C(F)(F)F)c1)Nc1ccc(OCc2nnc(-c3ccc(Cl)cc3)o2)c(F)c1`: 86.5%.
`CCCn1cnc2c1c(=O)n(CCCCC(C)=O)c(=O)n2C`: the growth was 97.4%.
Same read-out and setting: for `N=c1ccn2c(n1)O[C@@H]1[C@@H](O)[C@H](CO)O[C@@H]12` the value was 82.2%; for `CCCCCCCCCCCCCCCCCc1nccn1CCO`, 78.1%; for `Nc1ccc(C2=Nc3cccc4cccc(c34)S2)cc1`, 88.1%.

A further test has as its system HOP-62 NSCLC. The test is described as above. The conditions noted are these: 10 µM unless noted.
Take `Cc1ccc2c(c1)C(=O)/C(=C/c1ncc([N+](=O)[O-])n1C)O2`: the growth is 61.2%.
Same read-out and setting: for `CCCc1nn(C)c2c(=O)[nH]c(-c3cc(S(=O)(=O)N4CCN(C)CC4)ccc3OCC)nc12` the value was 104%; for `Cc1ccc(NC(=O)Nc2ccc(-c3cccnc3)cc2N2CCC(CO)CC2)cc1`, 24.9%.
Same read-out and setting: for `O=C(Nc1cccc([N+](=O)[O-])c1)c1cccc(C(=O)Nc2cccc([N+](=O)[O-])c2)c1` the value was 106%.
Same read-out and setting: for `O=C(Nc1nc(-c2ccccc2)cs1)c1cc(O)c(O)c(O)c1` the value was 46.4%.
As for `CC(C)(C)c1ccc(C(O)CCCN2CCC(C(O)(c3ccccc3)c3ccccc3)CC2)cc1` (centres undefined), the growth is -79.5% (active).
Still for that read-out and setting: the same measure for `Cc1cc(=O)n2n1-c1ccc(Cl)cc1NC(=O)C2`: 104%.
On the same count and under the same terms, the same measure for `CC(=O)NC1(C(=O)O)CCCC1`: 117%.
On the same count and under the same terms, for `Nc1nc(N)c([N+](=O)[O-])c(=O)[nH]1` the value was 84.7%; for `COc1ccc2nc(NC(=O)c3cc(-c4ccc(F)cc4)n4nc(-c5ccccc5)cc4n3)sc2c1`, 61.4%.
For the compound `Cc1ccc2c(c1)O/C(=C\c1ccc([N+](=O)[O-])o1)C2=O`, the growth is 69.6%.
Take `CCOC(=O)c1c2c(c(C)n1Cc1ccc(OC)cc1)-c1nc(N)ncc1CC2`: the growth was 83.5%.
Still for that read-out and setting: for `COc1cc2c(-c3nc4cc(Cl)c(F)cc4s3)cc(=O)oc2c(C)c1OC` the value was -65.7% (active).
Turning to `COc1cc(C(=O)/C=C/c2cccnc2Nc2ccccc2)cc(OC)c1OC`, the growth was -74.2% (active).
With `O=C(C(Br)Br)C(Br)C(Br)c1ccccc1` (centres undefined), the growth is 109%.
The same measure, in the same setting: for `CC/C=C\C=C/C(=O)N/C=C/CC1Cc2cccc(O)c2C(=O)O1` (centres undefined) the value was 65.5%; for `c1ccc2cc(C[n+]3ccn(CCCCCCCn4cc[n+](Cc5ccc6ccccc6c5)c4)c3)ccc2c1`, 32.6%.
Same read-out and setting: for `Nc1ccc2c3c(cccc13)-c1ccccc1-2` the value was 100%.
The same measure, in the same setting: for `Clc1ccc([C@@H]2C[C@@H]3Cc4cc(Br)c5ccccc5c4N2O3)c(Cl)c1` the value was 87.2%.
Regarding `Cc1nn(-c2ccc(Br)cc2)c2nc3c(nc12)C(=O)C(=O)c1ccccc1-3`, the growth was 91.7%.
Still for that read-out and setting: for `COc1ccc(OC)c2c1[nH]c(=O)c1c3ccccc3cn21` the value was -33.6% (active).
On the same count and under the same terms, the same measure for `O=C(NCCCO)c1cc(Cl)ccc1O`: 36.3%; for `COc1ccc(C2=NN(C(C)=O)C(c3cc(OC)c(OC)c(OC)c3)C2)cc1` (centres undefined): 105%; for `CC(=O)O[C@H]1C(=O)[C@@]2(C)C([C@H](OC(=O)c3ccccc3)[C@]3(O)C[C@H](OC(=O)[C@H](O)[C@@H](NC(=O)c4ccccc4)c4ccccc4)C(C)=C1C3(C)C)[C@]1(OC(C)=O)CO[C@@H]1C[C@@H]2O` (some centres undefined): 24.6%.
The same measure, in the same setting: the same measure for `O=C(Nc1nc(-c2ccc(Cl)cc2)cs1)c1cc(O)c(O)c(O)c1`: 38.6%; for `CCCCN(CCCC)CCCOC(=O)c1ccc(N)cc1`: 88.7%; for `CCCCCCCCCCC[C@@H](C[C@H]1OC(=O)[C@H]1CCCCCC)OC(=O)[C@@H](CC(C)C)NC=O`: 72.3%.
For the compound `O=C1Nc2ccccc2C12Nc1cc(Cl)ccc1S2` (centres undefined), the growth was 98.4%.
Still for that read-out and setting: the same measure for `CCOc1cc(C(C)(C)C)ccc1C1=N[C@H](c2ccc(Cl)cc2)[C@H](c2ccc(Cl)cc2)N1C(=O)N1CCN(CC#Cc2cccc3c2CN([C@@H]2CCC(=O)NC2=O)C3=O)CC1`: 40.7%.
The same measure, in the same setting: for `CN(CCOc1ccc(CC2SC(=O)NC2=O)cc1)c1ccccn1` (centres undefined) the value was 94.3%; for `C[C@]12CC[C@@H]3c4ccc(O)cc4CC[C@H]3[C@@H]1CC[C@@H]2NS(=O)(=O)c1cccc(Br)c1`, -16.6% (active).
Still for that read-out and setting: the same measure for `Clc1cc(Cl)c(OCC#CI)cc1Cl`: 108%; for `O=C(Nc1cccc(C(F)(F)F)c1)Nc1ccc(OCc2nnc(-c3ccc(Cl)cc3)o2)c(F)c1`: 50.8%; for `CCCn1cnc2c1c(=O)n(CCCCC(C)=O)c(=O)n2C`: 101%.
As for `N=c1ccn2c(n1)O[C@@H]1[C@@H](O)[C@H](CO)O[C@@H]12`, the growth was 47.7%.
Consider `CCCCCCCCCCCCCCCCCc1nccn1CCO`, for which the growth is 68%.
On the same count and under the same terms, the same measure for `Nc1ccc(C2=Nc3cccc4cccc(c34)S2)cc1`: 83.6%.

The record behind these values is PubChem BioAssay (NCI).
